The values that follow come from PubChem BioAssay AID720650 (Broad Institute, 2013).

Molecules are shown by their SMILES. A number with no mark means an inactive call. Active and inactive are the calls of the source. How the calls were made is not given here.

This experiment in a line: C difficile toxins, biochemical counterscreen, UDPG substrate absence, confirmatory dose response (AID 720650). As to conditions: series mostly up to 19.5 µM.
On to `CCOc1ccccc1/C=C/c1onc(C)c1S(=O)(=O)N1CCC(C(=O)NC(C)C)CC1`, for which the AC50 entry is “inactive”.

Regarding `Nc1cc(=O)[nH]c(SCC(=O)Nc2ccccc2Sc2ccc(Cl)cc2)n1`, the AC50 result is “inactive”.

Turning to `O=C(O)c1ccc(-c2ccc(O)c(F)c2)cc1`, the AC50 was 13.5 µM (active).

Regarding `O=C(CNS(=O)(=O)c1ccccc1)N/N=C/c1ccc(O)cc1`, the AC50 was 14.9 µM (active).

`COc1ccc(C2=NS(=O)(=O)N(C)C(C(=O)NC(C)c3ccccc3)=C2)cc1OC` (stereo not drawn): the AC50 result is “inactive”.

As for `CCCNC(=O)N1CC[C@@H]2[C@@H](CO)N(C)c3ccc(-c4ccccc4)cc3[C@@H]21`, the AC50 is 3.93 µM (active).

Turning to `O=P1(Oc2ccccc2)OCCCS1` (stereo not drawn), the AC50 result is “inactive”.

As to `C[N+]1(CCCCSc2ccc(O)cc2)CCCCC1`, the AC50 is greater than 39 µM.

In the case of `CCCc1[nH]c(=O)c(C#N)c2c1CCCC2`, the AC50 entry was “inactive”.

For `Cc1ccccc1C(C(=O)NC1CCCCC1)N(C(=O)c1ccccn1)c1cccnc1` (stereo not drawn), the AC50 entry was “inactive”.

As to `O=C1NN=C2CCCCCCC12` (stereo not drawn), the AC50 entry is “inactive”.

Take `C[C@@H]1CN([C@H](C)CO)S(=O)(=O)c2ccc(-c3ccncc3)cc2O[C@@H]1CN(C)Cc1ccc(Oc2ccccc2)cc1`: the AC50 result was “inactive”.

In the case of `C[C@H](CO)N1C[C@H](C)[C@H](CN(C)Cc2ccc(Oc3ccccc3)cc2)Oc2cc(-c3ccncc3)ccc2S1(=O)=O`, the AC50 entry is “inactive”.

As to `O=C(CCNC(=O)c1ccccc1Cl)N/N=C\c1ccc(O)cc1`, the AC50 was 15.8 µM (active).

Regarding `O=C(C[C@H]1C[C@@H]2c3cc(NC(=O)c4ccc5c(c4)OCO5)ccc3O[C@@H]2[C@@H](CO)O1)NCc1cccc(F)c1`, the AC50 result was “inactive”.

For the compound `Cc1cc(N/N=C/c2ccc(O)cc2O)nc(N2CCOCC2)n1`, the AC50 was greater than 39 µM.

Turning to `CCOc1ccc(C(CC(=O)O)NC(=O)C23CC4CC(CC(C4)C2)C3)cc1OC` (stereo not drawn), the AC50 entry was “inactive”.

Take `COc1ccc(C(=O)Nc2c(-c3cccs3)c(=O)c3ccccc3n2C)cc1`: the AC50 result was “inactive”.

Consider `Cn1c(SCC(=O)c2cc3ccccc3o2)nnc1-c1ccccc1`, for which the AC50 result is “inactive”.

`Nc1ccc(N=Nc2ccc(O)cc2)c(N)n1`: the AC50 is 7.86 µM (active).

In the case of `CNC(=O)C1Cc2c(-c3ccccc3Oc3ccccc3)ccnc2O1` (stereo not drawn), the AC50 is greater than 39 µM.

Regarding `COc1ccc(Cl)cc1NC(=O)CN(C)C(=O)c1cc2c(s1)CCCC2`, the AC50 result was “inactive”.

`COc1ccc(C2=NS(=O)(=O)N(C)C(C(=O)N3CCN(C)CC3)=C2)cc1`: the AC50 entry is “inactive”.

As to `O=C(C[C@H]1CC[C@@H]2[C@H](COC[C@@H](O)CN2C(=O)Nc2ccc(Cl)c(Cl)c2)O1)NCc1ccncc1`, the AC50 result is “inactive”.

Regarding `O=C(Nc1ccc(O)cc1)/C(=C\c1cccs1)NC(=O)c1ccccc1`, the AC50 was 17.1 µM (active).

Regarding `C[C@H]1CN([C@@H](C)CO)S(=O)(=O)c2ccc(-c3ccncc3)cc2O[C@@H]1CN(C)Cc1ccc(Oc2ccccc2)cc1`, the AC50 entry was “inactive”.

Take `CN(C)CCNc1cccc2sc3ccc(O)cc3c(=O)c12`: the AC50 is 4.36 µM (active).

Turning to `COc1cc(-c2noc(C)c2C#CC2(O)CCCCC2)cc(OC)c1OC`, the AC50 entry is “inactive”.

Turning to `Cc1ccc(CNCCCn2cnc(C(=O)Nc3ccc(C)c(C)c3)n2)o1`, the AC50 result was “inactive”.

On to `Cc1cccc(CN2CCN(c3ncccn3)CC2)c1`, for which the AC50 result is “inactive”.

In the case of `Cc1ccc(/C=N/NC(=O)c2cccc(S(=O)(=O)Nc3ccccc3Cl)c2)o1`, the AC50 entry was “inactive”.

Consider `CC(C(=O)OCC(=O)c1c(N)n(C)c(=O)n(C)c1=O)N1C(=O)c2ccccc2C1=O` (stereo not drawn), for which the AC50 result is “inactive”.

`O=[N+]([O-])c1c(Nc2ccccc2O)ccc2nonc12`: the AC50 was greater than 39 µM.

For the compound `CC(C)C12NC(=O)NC(=O)N1CCS2` (stereo not drawn), the AC50 entry is “inactive”.

Turning to `O=C(CSc1cccc2cccnc12)N/N=C/c1ccc(F)cc1`, the AC50 result was “inactive”.

Regarding `CC(C)CNC(=O)C(=O)NCC1CCCN1S(=O)(=O)c1cccs1` (stereo not drawn), the AC50 entry is “inactive”.

Regarding `Cc1ccc(C(=O)NCCn2cc(SCC(=O)Nc3cc(C)on3)c3ccccc32)cc1`, the AC50 entry was “inactive”.

For the compound `COc1cc(C=NNC(=O)c2ccccc2-n2cccc2)ccc1O`, the AC50 result is “inactive”.
